HTR5A inv ag – HTR5A inverse agonists in luminescence cell assay, primary screen, counter-screen for OPRM1-OPRD1 heterodimer inverse agonist project, full-deck HTS. hit rate 0.083% among 340,000. inhibition, % at 9.3 µM. 5-hydroxytryptamine receptor 5A (Homo sapiens), P47898. HTR5A cell line, inverse agonism. AID 504634, 2011; in the data active = inhibition mostly above about 23%, no sharp cut-off; inactive = mostly below about 18%;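 note: 0% = cells with DMSO and 100% = no-cell wells with DMSO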
Target sequence (P47898 whole entry, looked up): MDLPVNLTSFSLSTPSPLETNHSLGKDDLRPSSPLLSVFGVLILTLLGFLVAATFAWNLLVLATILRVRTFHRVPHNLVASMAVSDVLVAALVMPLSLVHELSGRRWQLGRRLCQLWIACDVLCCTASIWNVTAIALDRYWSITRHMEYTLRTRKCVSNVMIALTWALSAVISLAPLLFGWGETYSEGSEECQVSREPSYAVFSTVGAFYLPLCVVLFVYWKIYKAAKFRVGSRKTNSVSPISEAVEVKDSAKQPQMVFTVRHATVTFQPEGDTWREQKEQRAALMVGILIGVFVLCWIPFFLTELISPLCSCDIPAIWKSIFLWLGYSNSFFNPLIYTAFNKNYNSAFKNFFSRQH
MOR-DOR ag-1 – agonists of OPRM1-OPRD1 heterodimerization, primary screen, cell-based, luminescence. Mu-type opioid receptor (Homo sapiens) + Delta-type opioid receptor (Homo sapiens), …. cells. activation, % at 9.3 µM. hit rate 0.3% among 340,000;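 note: 0% = vehicle-treated cells and 100% = reference agonist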
HTR5A ag ctr – HTR5A agonists in luminescence cell assay, primary screen, counter-screen for OPRM1-OPRD1 heterodimer agonist project, full-deck HTS; cell-based; activation, % at 9.3 µM; hit rate 0.61% among 340,000; AID 504692, 2011; in the data active = activation mostly above about 9.5%, no sharp cut-off; inactive = mostly below about 7.6%;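 note: 0% = cells with vehicle only and 100% = reference agonist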
MOR-DOR inv ag – inverse agonists of MOR-DOR heterodimerization, primary screen, cell-based, luminescence | inhibition, % at 9.3 µM | Mu-type opioid receptor (Homo sapiens) + Delta-type opioid receptor (Homo sapiens), … | cell-based MOR-DOR heterodimer luminescence, inverse agonism | AID 504357, 2011 | hit rate 0.21% among 340,000; in the data active = inhibition above about 22%, passing the limit was not always enough;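 note: 0% = cells with DMSO and 100% = wells without cells with DMSO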
MOR-DOR ag-2 – OPRM1-OPRD1 heterodimerization promoters, counter-screen for HTR5A agonist project, cell-based, luminescence; shares compounds with HTR5A ag ctr; U2OS counter-screen cells, complementation luminescence, 3 h; activation, % at 9.3 µM; hit rate 13% among 800
HTR5A ag confirm – HTR5A agonists, retest of hits, confirmation, cell-based, luminescence | hit rate 17% among 800 | HTR5A agonist cell assay | activation, % at 9.3 µM | AID 504915, 2011 | shares compounds with HTR5A ag ctr; in the data active = activation above about 17%;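 note: 0% = cells with vehicle only and 100% = full reference agonist response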
* marks the source's active call; other numbers are inactive results; . = no result given. Hits are enriched below; roughly 1.1% of the tested compounds scored in any of these assays. Cut-off read from the data, not from the text of the source, unless noted: active = activation above about 18%; inactive = the rest.

SMILES | HTR5A inv ag | MOR-DOR ag-1 | HTR5A ag ctr | MOR-DOR inv ag | MOR-DOR ag-2 | HTR5A ag confirm
COc1cc(NC(=O)COc2ccccc2[N+](=O)[O-])ccc1NC(=O)c1cccs1 | -42 | 9 | 16* | -50 | 7 | 9
Cc1ccc2ccccc2c1CSc1nc(N)nc2c1ncn2CC(C)C | -58 | -4 | 15* | 17 | 4 | 2
CC1(C)Cc2cccc(OCC(=O)OCC(=O)Nc3ccccc3)c2O1 | -17 | -1 | 6 | 6 | . | .
CCCOc1ccc(C(=O)CCN2CCN(C(=O)OCC)CC2)cc1 | -13 | -1 | 1 | 7 | . | .
CN(Cc1ccccc1Cl)C(=O)c1cnccc1C(F)(F)F | -4 | -2 | 15* | 11 | 0 | 3
CCCCc1ccc(NC(=S)N2CCN(C)CC2)cc1 | 1 | -2 | 0 | 11 | . | .
COc1ccc(-c2nn(-c3ccccc3)cc2/C=C/C(=O)N(C)CC(=O)Nc2cccc(F)c2)cc1OC | 11 | 0 | 15* | -1 | 2 | 1
COc1ccc(C(=O)NCc2c(C)nn(Cc3ccccc3)c2C)cc1S(=O)(=O)N1CCOCC1 | -42 | -3 | 17* | 13 | 0 | 0
O=C(COC(=O)c1cccs1)Nc1ccc(F)c(F)c1 | -24 | -2 | 10 | 7 | . | .
Cc1cc(C)c(S(=O)(=O)N2CCCCC2CCNC(=O)C(=O)NCc2cccnc2)c(C)c1 (stereo not drawn) | 13 | -2 | -5 | 11 | . | .
Cc1cccc(S(=O)(=O)Nc2ccc(-c3cn4ccccc4n3)cc2)c1 | 4 | 1 | -1 | -3 | . | .
COc1ccccc1NCC(=O)N/N=C/c1sccc1C | -74 | 3 | 26* | -16 | 2 | 6
COc1ccc(CNc2ncnc3sccc23)cc1OC | -1 | 0 | 1 | 2 | . | .
O=C1CC(c2ccco2)Sc2ccccc2N1 (stereo not drawn) | 4 | -2 | -1 | 8 | . | .
O=S(=O)(Cc1ccccc1)Oc1ccccc1 | -2 | -1 | 1 | 3 | . | .
CC1CCCC(NC(=O)COC(=O)c2cc(S(=O)(=O)N3CCOCC3)ccc2F)C1C (stereo not drawn) | -47 | 0 | 18* | 0 | 4 | 6
O=C(c1ccco1)N1CCN(C(=O)c2ccc(-c3cccc(C(F)(F)F)c3)o2)CC1 | -92 | -1 | 35* | 9 | 0 | 23*
Fc1ccc(C(c2nnnn2C2CCCC2)N2CCN(Cc3ccccc3)CC2)cc1 (stereo not drawn) | -40 | -1 | 18* | 3 | 6 | 1
CCOC(=O)c1sc(NNC(=O)c2ccc(F)cc2)nc1C | -3 | 3 | 16* | -14 | 0 | -2
CCCCCc1ccc(C(=O)CCCC)c(=S)[nH]1 | -130 | -2 | 29* | 7 | 6 | 13
Nc1ccc(C(=O)N/N=C/c2cccc(Oc3ccccc3)c2)cc1 | -84 | -2 | 23* | 14 | 0 | 27*
CN(C)CCCN(C(=O)CCOc1ccccc1)c1nc2ccc(F)cc2s1 | -52 | -1 | 18* | 7 | 3 | -2
CCS(=O)(=O)N1Cc2ccccc2CC1C(=O)Nc1ccc(OC)c(OC)c1 (stereo not drawn) | 1 | -1 | 15* | 6 | 1 | 5
CCc1ccc(/C=C/C(=O)c2cc(Br)ccc(=O)c2O)cc1 | 5 | 6 | 17* | -33 | 42* | 5
Cc1cc(C)c(S(=O)(=O)Nc2ccc(-c3cn4ccccc4n3)cc2)c(C)c1 | -19 | 4 | 14* | -16 | 1 | 40*
SMILES | HTR5A inv ag | MOR-DOR ag-1 | HTR5A ag ctr | MOR-DOR inv ag | MOR-DOR ag-2 | HTR5A ag confirm
COCCNC(=O)c1cccc(OC2CCN(C(C)COc3ccccc3)CC2)c1 (stereo not drawn) | 12 | 2 | -4 | -10 | . | .
O=C(NNc1ccc([N+](=O)[O-])cc1)Nc1ccccc1 | -8 | -2 | -2 | 8 | . | .
CCOC(=O)C1(Cc2cccc(OC)c2)CCCN(Cc2cc(C(C)C)n[nH]2)C1 (stereo not drawn) | -20 | 0 | 16* | -1 | 3 | 38*
COc1ccccc1CCC(=O)N(C)CC(=O)Nc1ccc(Cl)c(C(F)(F)F)c1 | 3 | 1 | -5 | -3 | . | .
CCOc1cc(/C=N/NC(=O)c2ccc3c(c2)OCCO3)cc(Br)c1O | 19 | -2 | -7 | 12 | . | .
Nc1c(C(=O)Nc2ccc(S(=O)(=O)N3CCCC3)cc2)sc2nc3ccc(OC(F)(F)F)cc3cc12 | -69 | 16 | 15* | -88 | 24* | 4
CCOc1ccc(NC(=O)Nc2nc(SCC)ns2)cc1 | 24 | 15 | 18* | -77 | 2 | 5
CCN1CCN(CCCNC(=O)c2ccccc2NC(=O)C2=C(C)OCCS2)CC1 | 14 | 0 | 0 | 2 | . | .
Cc1ccc(-c2noc(CN3CCCCC3)n2)cc1 | 14 | 1 | -5 | -3 | . | .
CCOc1ccc(/C=N/NC(=O)CN2CCCCCCC2)cc1 | -2 | 0 | 1 | 0 | . | .
COc1cc(C(=O)O)ccc1OCc1ccncc1 | -1 | -2 | 16* | 10 | 0 | 0
O=C(CCC(=O)c1ccccc1)NCCc1c[nH]c2ccccc12 | -293 | -1 | 94* | 8 | 2 | 89*
CC(C)CC[n+]1ccn(-c2nc3ccccc3nc2[N-]S(=O)(=O)c2ccc(Cl)cc2)c1 | -44 | -1 | 1 | 4 | . | .
CCOC(=O)c1c(C)oc2c1c(C=NCCO)c(O)c1ccccc12 | -46 | 9 | 17* | -48 | 4 | 4
Cc1cc(C(=O)COC(=O)c2ccc(O)cc2O)c(C)n1-c1ccc(OC(F)F)cc1 | -12 | 8 | 27* | -50 | 1 | 25*
CCCOc1ccc(C(=O)CCCC(=O)c2ccc(OCCC)cc2)cc1 | 4 | -1 | -2 | 3 | . | .
CCCCn1c(N)c(N(CCC(C)C)C(=O)C2CCCC2)c(=O)[nH]c1=O | 2 | -1 | 2 | 6 | . | .
CC(C)N(Cc1ccccc1)C(=O)CN1C(=O)NC2(CCOc3ccccc32)C1=O (stereo not drawn) | 2 | -3 | 1 | 12 | . | .
CC(C)c1c(C(=O)N/N=C/c2ccc(OCc3ccccc3)cc2)nnn1-c1nonc1N | -4 | 2 | 22* | -13 | 41* | -1
CCCCCCCCCCCCCCCC[n+]1ccc(C(N)=O)cc1 | -14 | 0 | 2 | 0 | . | .
COc1ccc(C(=O)CCC(=O)NCCc2c[nH]c3ccccc23)cc1 | -156 | -4 | 44* | 20 | 0 | 42*
COc1ccc(CC(=O)Nc2cccc(-c3nnc(-c4ccccc4)o3)c2)cc1OC | -43 | 10 | 16* | -58 | -2 | -4
COc1ccc(NC(=O)CSc2nc3nc(C)cc(C)n3n2)cc1 | -11 | -1 | 4 | 9 | . | .
CN(C)S(=O)(=O)c1cccc(COC(=O)c2ccc(Cl)cc2O)c1 | 18 | 1 | 16* | -3 | 39* | -3

Screens (PubChem)
